# G9a block = G9a (human) methyltransferase inhibition. AID 504332. G9a H3K9 monomethylation, AlphaScreen, 2 h. Potency, µM (titrated, usually from 102 µM), actives largely listed as inhibitors. Q96KQ7. 350,000 tested, 8.8% active; note: nearly all actives have a fitted effect of over 75% in size
#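 Compounds were preincubated with 20 nM G9a for 15 min, after which biotinylated H3K9 peptide (500 nM) and SAM (20 uM) started a 2 h room-temperature reaction. Monomethylated product was quantified by antibody-based AlphaScreen chemiluminescence.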
# GLS inh = inhibitors of human glutaminase (GLS). O94925. GLS enzymatic activity, qHTS titration. Potency, µM (top dose mostly 45.5 µM), hits mostly inhibitors. 410,000 tested, 0.21% active
#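 Glutamate formation by hKGA was monitored fluorometrically using coupled glutamate oxidase, HRP and Amplex Red. Substrate was added as 1 mM L-glutamine solution; incubation was 30 min at RT after an initial read.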
# HP1b chromo inh = inhibitors of HP1-beta chromodomain binding to methylated histone tails | P83916 | AlphaScreen HP1-beta / biotin-H3K9me3 peptide binding | Potency, µM (series often up to 114 µM), usual class: inhibitors | 390,000 tested, 0.56% active | AID 540317; note: nearly all actives have a fitted effect of over 70% in size
#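 Compound inhibition of the preformed complex between 50 nM HP1-beta and 50 nM biotinylated H3K9me3 peptide was read by AlphaScreen. Buffer was PBS pH 7.4 with 0.01% Tween-20. Incubations ran 30 min at room temperature, with 10 ug/mL donor/acceptor beads.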
# BAZ2B inh = BAZ2B (human) inhibition; 360,000 tested, 4.4% active; AlphaScreen BAZ2B-H3K14Ac peptide displacement; Potency, µM (highest dose often 114 µM), hits mostly inhibitors; note: nearly all actives have a fitted effect of over 60% in size
#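 BAZ2B 50 nM plus b-H3(5-23)K14Ac 50 nM, PBS pH 7.4/0.01% Tween-20, 30 min RT; compound added (max 110 uM), 30 min RT; streptavidin donor/Ni-chelate acceptor beads 10 ug/mL final, 20 min dark; AlphaScreen read.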
# JMJD2A Tudor inh = JMJD2A Tudor domain (human) inhibition | O75164 | AlphaScreen JMJD2A-Tudor / H3K4me3 peptide binding | Potency, µM (doses to about 114 µM), most hits filed as inhibitors | 390,000 tested, 4.4% active; note: nearly all actives have a fitted effect of over 50% in size
# L3MBTL1 block = inhibitors of human L3MBTL1; Q9Y468; AlphaScreen L3MBTL1–H3K9me1 peptide binding; Potency, µM (top dose mostly 57.1 µM), usual class: inhibitors; 230,000 tested, 0.66% active; AID 485360; note: nearly all actives have a fitted effect of over 60% in size
#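 AlphaScreen assay: L3MBTL1 (50 nM final) was preincubated 30 min at room temperature with biotinylated H3(1-15)K9me1 peptide (75 nM final), then 30 min with library compounds; streptavidin donor and nickel chelate acceptor beads (10 ug/mL final) added, 30 min dark.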
# Numbers stand for hits; i = inactive; ? = inconclusive; nt = no result given; [ ] = dose if it differs, or a comment. The list is not random: actives were taken first. Their share in the collection is about 10%. Calls come from the whole dose curve; as a rule, active = well fitted curve in the direction sought with a large enough effect; inconclusive = small, poorly fitted or top-dose-only effect, or another doubt; inactive = no such curve, though single readings can be large; an effect the other way counts as inactive or inconclusive.
SMILES,G9a block,GLS inh,HP1b chromo inh,BAZ2B inh,JMJD2A Tudor inh,L3MBTL1 block
Cc1ccc2sc(C)[n+](CCO)c2c1,28µM,?,i,nt,i,nt
COc1ccc(N2C(=O)CN=C2Nc2nc(C)cc(C)n2)cc1,i[12.7 µM],i,i,i,44.7µM,i
O=[N+]([O-])c1cccc(-c2nc(NCc3ccccc3)c3ccccc3n2)c1,?,i,i,?,i,i
N/C(=N\OC(=O)COc1ccccc1)c1ccccn1,11.2µM,i,i,i,i,i
Cc1ccc(NC(=O)Cn2c(CCC(=O)O)ccc2-c2ccc(Cl)cc2)cc1,?,i,i,?,i,nt
CN1C(=O)C2(SCC(=O)N2c2ccc(F)cc2)c2ccccc21 (stereo not given),?,i,i,?,i,nt
COCCCNC(=O)c1ccc(Cn2c(=O)c3ccccc3n(CC(N)=O)c2=O)cc1,i,i,i,i,i,nt
O=C(/C=C1\NC2(CCCC2)Cc2ccccc21)N1CCOCC1,31.6µM,i,i,?,50.1µM,i
CCOC(=O)c1[nH]c2ccccc2c1NC(=S)Nc1cccc(C)c1C,45µM,i,i,?,?,i
CNc1ncncc1-c1ccccc1CN(C)C,i[0.501 µM],nt,nt,nt,nt,nt
CCCOc1ccc(N2C(=O)CC(NCC#N)C2=O)cc1 (stereo not given),i,i,i,i,i,i
COc1cccc(C(=O)NCCCNC(=O)c2cccnc2)c1,i,i,i,i,i,nt
O=[N+]([O-])c1ccccc1Nc1cccc(F)c1,nt,i,?,nt,45µM,nt
O=C(c1ccc(Cl)c(Cl)c1)N1CCC(=O)N(C(COCc2cccc(C(F)(F)F)c2)Cc2ccccc2)CC1 (stereo not given),50µM,i,i,i,i,i
CC1=C(C(=O)OCCCBr)C(c2ccc3c(c2)OCO3)NC(=O)N1 (stereo not given),50µM,i,i,i,i,i
CCSc1nnc(NC(=O)c2cnccn2)s1,i,i,i,i,79µM,i
Cc1ccc(CSCC(=O)N/N=C/c2ccc(OCC(=O)Nc3ccc(C)cc3)cc2)cc1,18µM,i,i,?,?,nt
COc1ccc(C(=O)Nc2ccnn2C2CCN(Cc3ccccn3)CC2)cc1,50µM,i,i,i,i,nt
Oc1ccc(/C=N/NC(=S)Nc2cccnc2)cc1O,?,5µM,?,?,i,11µM
COc1ccc(-c2nnn(CC(=O)N3CCN(c4ccc(F)cc4)CC3)n2)cc1,i,i,i,i,i[11.4 µM],nt
Cc1nnc(NC(=O)c2cccc(F)c2)s1,i,i,i,i,i,i
Cc1cccn2c(=O)c(C(=O)NCCc3ccc(S(N)(=O)=O)cc3)c(O)nc12,?,i,i,i,i,nt
COc1ccccc1-c1noc(-c2ccc(NC(C)C)c([N+](=O)[O-])c2)n1,i,i,i,?,i,nt
Nc1nc(SCC(=O)O)c2[nH]cnc2n1,nt,nt,i,nt,i,nt
CCOc1cc2[nH]c(=S)n(CCCN3CCN(C)CC3)c(=O)c2cc1OCC,nt,i,i,nt,i[11.4 µM],nt
SMILES,G9a block,GLS inh,HP1b chromo inh,BAZ2B inh,JMJD2A Tudor inh,L3MBTL1 block
C/C(=N\Nc1ccccc1C)c1cccnc1,1.4µM,i,i,?,50µM,nt
CN(C)c1ccc(N/C=C/C(=O)c2ccccc2)cc1,5.62µM,i,i,?,?,?
Cc1nc2nc(C)c(CCC(=O)NCCc3ccccc3)c(C)n2n1,i,i,i,i,i,nt
CCOc1ccc(CCNC(=O)c2cccc(-n3c(C)nc4cccnc43)c2)cc1,i,i,i,i,i,nt
Cc1ccccc1C(=O)N1CCN(CCc2ccccn2)CC1,i,i,i,i,i,nt
COc1cccc(NC(=O)Cn2c(=O)n(-c3cccc(OC)c3)c(=O)c3sc4ccccc4c32)c1,i,i,i,i,i,nt
N#CCCN(C(=S)NC(=O)c1cccs1)c1ccccc1F,3.98µM,i,?,?,?,i
